Reference: the supplement of paper PMC6555819

Key:
Experiment in all cases: PBM binding z-score (relative to random genomic background probes); higher = stronger binding; sequences stand for … in GC…GCGATTGACAGCGTAGAATGAAGG
[1] = test system: FXR:RXRa (NR concentration 270 nM, RXRa partner concentration 90 nM)
Procedure, shortened: (§1)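 For binding z-scores, the reference was random background probes on custom Agilent 4×180K protein-binding microarrays. These arrays were incubated 1 h with ligand-free nuclear receptor dimers in PBS pH 7.4, 2% milk, 0.02% Triton X-100, 1 mM DTT, 0.2 mg/mL BSA and 0.4 mg/ml salmon testes DNA. Fluorescence was scanned after antibody detection of each partner (one per run) and regression-normalized.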

[2] = test system: LXRa:RXRa (NR concentration 270 nM, RXRa partner concentration 90 nM)
Procedure, shortened: as §1

[3] = test system: LXRa homodimer (NR concentration 270 nM)
Procedure, shortened: as §1

[4] = test system: LXRb:RXRa (NR concentration 270 nM, RXRa partner concentration 90 nM)
Procedure, shortened: as §1

[5] = test system: LXRb homodimer (NR concentration 270 nM)
Procedure, shortened: as §1

[6] = test system: PPARa:RXRa (NR concentration 270 nM, RXRa partner concentration 90 nM)
Procedure, shortened: as §1

[7] = test system: PPARg:RXRa (NR concentration 180 nM, RXRa partner concentration 90 nM)
Procedure, shortened: as §1

[8] = test system: PPARg:RXRa 270nM:90nM, anti-RXR (NR concentration 270 nM, RXRa partner concentration 90 nM)
Procedure, shortened: as §1

[9] = test system: PPARg:RXRa 30nM:10nM, anti-RXR (NR concentration 30 nM, RXRa partner concentration 10 nM)
Procedure, shortened: as §1

[10] = test system: PPARg:RXRa 90nM:30nM, anti-RXR (NR concentration 90 nM, RXRa partner concentration 30 nM)
Procedure, shortened: as §1

[11] = test system: PPARg:RXRa DBDmut IVT, anti-RXR (DBD mutation: RXRa K156A/R161A, NR concentration 270 nM, RXRa partner concentration 90 nM)
Procedure, shortened: as §1

[12] = test system: PPARg:RXRa IVT, anti-PPARg (NR concentration 270 nM, RXRa partner concentration 90 nM)
Procedure, shortened: as §1

[13] = test system: PPARg DBDmut:RXRa IVT, anti-PPARg (DBD mutation: PPARg1 K132A/R137A, NR concentration 270 nM, RXRa partner concentration 90 nM)
Procedure, shortened: as §1

[14] = test system: PPARg DBDmut IVT, anti-PPARg (DBD mutation: PPARg1 K132A/R137A, NR concentration 270 nM)
Procedure, shortened: as §1

[15] = test system: PPARg homodimer (NR concentration 180 nM)
Procedure, shortened: as §1

[16] = test system: PXR:RXRa (NR concentration 270 nM, RXRa partner concentration 90 nM)
Procedure, shortened: as §1

[17] = test system: PXR homodimer (NR concentration 270 nM)
Procedure, shortened: as §1

[18] = test system: RARa:RXR (NR concentration 270 nM, RXRa partner concentration 90 nM)
Procedure, shortened: as §1

[19] = test system: RARa homodimer (NR concentration 270 nM)
Procedure, shortened: as §1

[20] = test system: RARb:RXRa (NR concentration 270 nM, RXRa partner concentration 90 nM)
Procedure, shortened: as §1

Sequence	PBM binding z-score [1]	PBM binding z-score [2]	PBM binding z-score [3]	PBM binding z-score [4]	PBM binding z-score [5]	PBM binding z-score [6]	PBM binding z-score [7]	PBM binding z-score [8]	PBM binding z-score [9]	PBM binding z-score [10]	PBM binding z-score [11]	PBM binding z-score [12]	PBM binding z-score [13]	PBM binding z-score [14]	PBM binding z-score [15]	PBM binding z-score [16]	PBM binding z-score [17]	PBM binding z-score [18]	PBM binding z-score [19]	PBM binding z-score [20]
AATGCAGGGTCACTAGGCCAGAGTAGGTACGAAT	6.22	4.62	0.0121	3.54	0.179	5.78	7.48	6.77	3.41	5.76	4.1	5.62	1.45	0.273	2.1	3.26	0.127	4.25	0.109	4.13
CAAACTAGGTCACGATAGGTCAAAGTCGAATGAC	5.83	8.21	5.31	6.9	1.01	6.14	9.76	7.74	6.05	7.79	8.73	9.21	3.89	2.14	4.63	5.42	0.73	5.95	1.74	4.88
GTACTAAGGTGAATAGGTCGTTGATGAGTAGGCG	1.68	1.21	0.221	0.926	0.00742	2.75	1.77	2.5	0.778	1.53	2.8	3.12	0.603	0.0798	1.34	1.22	0.545	2.45	1.14	2.62
AATACAGGGTCACTAGGCGAGAGTAGGTACGAAT	6.08	4.92	1.02	3.94	1.26	5.66	7.02	6.14	2.65	4.89	3.92	5.14	1.72	0.921	2.09	3.16	0.858	4.27	1.4	4.29
GCTATTAGTTGAAAGGGCAACCCAATGATTCTCG	0.453	0.68	0.645	0.925	-0.181	2.4	2.65	4.29	1.81	3.88	0.127	0.818	-0.129	0.251	1.44	0.791	0.511	1.27	0.81	2.08
ATCTCTAGGTAAAGATAGTTCAGGGAATGCAAAT	0.392	3.65	0.565	0.755	0.535	1.06	0.543	0.544	0.404	0.317	2.05	1.37	1.02	0.575	0.895	0.937	0.399	0.601	1.17	0.787
CGTCAAAGTACAACTAAGGTAACGTAAAGCACGC	0.707	0.122	0.142	0.219	0.198	0.548	0.918	0.504	0.132	0.467	0.337	0.863	-0.144	0.398	0.606	0.34	0.247	2.1	0.546	1.34
TATCCAGGGTCAAAGGCCAGAGTACGAATGTCGA	7.03	5.91	2.02	5.03	2.02	6.22	7.96	7.53	5.26	6.94	2.23	4.91	0.174	1.96	2.06	4.77	0.563	6.33	1.05	4.55
ATCTCTAGGTAAAAGTTCAGTGTATCCCGAGGAT	0.805	1.47	1.82	1.14	0.968	4.08	7.71	8.23	7.05	9.47	2.32	3.71	1.69	1.72	1.66	2.25	2.23	1.53	1.59	2.5
CAAACTAGCTCAAAGGTCAAAGTCGAGCCAACCA	5.95	5.85	4.59	5.66	2.54	6.14	9.32	8.51	8.32	9.43	1.24	4.54	0.599	0.63	4.6	5.37	1.71	6.39	2.49	4.76
TCTGCTAGGTCAGTTGCTCAGCTAACGAGCTGCC	0.259	0.241	-0.836	-0.204	-0.131	0.67	-0.489	1.14	0.796	1.19	2.23	2.17	-0.136	0.103	-0.987	-0.163	-1.12	-0.122	-1.62	2.9
GGTACGAGGGCAAGTTGATAGCAGAGTTTGATGG	0.998	0.455	-0.268	0.434	-0.129	1.02	0.722	0.456	-0.104	0.235	2.1	1.59	-0.734	-1	0.42	1.06	0.796	0.502	0.101	2.75
CCTAGTGGGCCATCAGGTCATTGATATCAACGTT	1.47	1.04	0.915	1.63	-0.159	2.74	3.06	3.69	1.05	2.74	4.56	5.23	-0.169	0.327	1.35	1.62	0.58	1.86	0.517	1.94
TTACCAAGGTGAGCTGAGGTGGTTGATCCAACTC	-0.284	-0.505	-0.878	-0.761	-1.22	0.275	-0.0433	0.188	-0.313	0.186	0.594	1.48	-0.51	-0.991	-0.428	0.478	-0.709	1.53	-0.848	0.757
ATCTCTAGGTAAAGATAGTTCACTGAATGCAAAT	0.402	4.91	1.11	1.37	0.641	1.26	0.98	0.827	0.387	0.797	2.05	1.64	0.743	0.839	1.04	1.81	0.848	1.12	0.837	1.26
